Results from the supplement of paper PMC10849652.
The full data set covers some 7,900 targets. This sample favours those with a hit. About 0.6% of all pairs of compound and target were hits.

Columns and labels:
Assay in all cases: log2 fold change, soluble protein after heating vs DMSO (PISA); higher = thermal stabilisation; K562 cells, 10 uM, 30 min; active = over 0.2 and 3.5 SD of the protein, either way, in both replicates (recomputed)
erlotinib = compound: C#Cc1cccc(Nc2ncnc3cc(OCCOC)c(OCCOC)cc23)c1 [erlotinib]
Outline: (§1)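 Aliquots of K562 cells (2×10^6 cells/mL) treated with 10 μM compound for 30 min were heated for 3 min over 48°C-58°C. After pooling and extraction in PBS with 0.5% NP-40 at 4°C, soluble protein from a 21,000xg, 90 min spin was quantified by TMTpro 16plex LC-MS/MS with channel sums equalised. Thermal stability is expressed against control samples, from duplicates, as a log2 fold change.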

[1] = compound: C/C(=N\NC(=O)C1=CC(=CC=C1)S(=O)(=O)N2CCOCC2)/C3=C(C=CC(=C3)Cl)O
Outline: as §1

[2] = compound: C1=CC(=C(C=C1Cl)C2=NC3=NC=CN=C3C(=N2)NC4=CC=NC=C4)F
Outline: as §1

[3] = compound: C1=CC(=CC=C1C2=NC3=C(N2)C=C(C=C3)C(=O)N)OC4=CC=C(C=C4)Cl
Outline: as §1

[4] = compound: C1=CC2=C(C=CC(=C2)/C=C\3/C(=O)NC(=NCC4=CC=CS4)S3)N=C1
Outline: as §1

[5] = compound: C1=CC2=NC=CN=C2C=C1/C=C/3\C(=O)NC(=O)S3
Outline: as §1

[6] = compound: C1=CC=C(C=C1)C2=NC(=C(N2)C3=CC=NC=C3)C4=CC(=C(C=C4)Cl)O
Outline: as §1

[7] = compound: C1=CC=C2C(=C1)C3=NNC4=CC=CC(=C43)C2=O
Outline: as §1

[8] = compound: C1CCN(C1)C(=O)NC2=CC=CC(=C2)NC3=NC=C(C(=N3)NCCC4=CN=CN4)Br
Outline: as §1

[9] = compound: C1CN(CCC1(CC2=CC=C(C=C2)Cl)N)C3=NC=NC4=C3C=CN4
Outline: as §1

IRAK-1-4 Inhibitor I = compound: C1COCCN1CCN2C3=CC=CC=C3N=C2NC(=O)C4=CC(=CC=C4)[N+](=O)[O-] [IRAK-1-4 Inhibitor I]
Outline: as §1

ibrutinib = compound: C=CC(=O)N1CCC[C@@H](n2nc(-c3ccc(Oc4ccccc4)cc3)c3c(N)ncnc32)C1 [ibrutinib]
Outline: as §1

[10] = compound: CC(=O)c1cnc2ccc(-c3cc(Cl)c(O)c(Cl)c3)nc2c1N[C@H]1CC[C@H](CN(C)C)CC1
Outline: as §1

ralimetinib = compound: CC(C)(C)Cn1c(N)nc2ccc(-c3[nH]c(C(C)(C)C)nc3-c3ccc(F)cc3)nc21 [ralimetinib]
Outline: as §1

[11] = compound: CC(C)(O)CC(=O)NCCn1ccc2ncnc(Nc3ccc(Oc4cccc(C(F)(F)F)c4)c(Cl)c3)c21
Outline: as §1

[12] = compound: CC(C)C1=C2N=C(C=C(N2N=C1)NCC3=CC=CC=C3)NCCCCCCN
Outline: as §1

[13] = compound: CC(C)C[C@@H](C=O)NC(=O)[C@H](CC(C)C)NC(=O)[C@H](CC(C)C)NC(=O)OCc1ccccc1
Outline: as §1

pinometostat = compound: CC(C)N(C[C@H]1O[C@@H](n2cnc3c(N)ncnc32)[C@H](O)[C@@H]1O)[C@H]1C[C@@H](CCc2nc3cc(C(C)(C)C)ccc3[nH]2)C1 [pinometostat]
Outline: as §1

[14] = compound: CC1=C(C(CC(=O)N1)C2=CC=C(C=C2)C(F)(F)F)C(=O)NC3=C(C=C4C(=C3)C=NN4)F
Outline: as §1

[15] = compound: CC1=C(C2=C(C=C1)C(=O)C3=CC=CC=C3N2CCCN)C
Outline: as §1

Measured: log2 fold change

MICOS13 (UniProt Q5XKP0)
Sequence of UniProt Q5XKP0 (Q5XKP0 whole entry, looked up): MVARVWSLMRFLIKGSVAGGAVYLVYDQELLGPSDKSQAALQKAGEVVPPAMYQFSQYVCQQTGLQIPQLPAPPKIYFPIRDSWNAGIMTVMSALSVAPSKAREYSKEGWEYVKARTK
inactive: erlotinib 0.008 | [1] 0.018 | [2] 0.053 | [3] -0.007 | [4] 0.001 | [5] 0.039 | [6] 0.051 | [7] 0.052 | [8] 0.007 | [9] 0.023 | IRAK-1-4 Inhibitor I 0.087 | ibrutinib -0.012 | [10] -0.022 | ralimetinib -0.077 | [11] -0.193 | [12] -0.146 | [13] 0.006 | pinometostat -0.023 | [14] -0.009 | [15] -0.008

ILRUN (UniProt Q9H6K1)
Sequence of UniProt Q9H6K1 (Q9H6K1 whole entry, looked up): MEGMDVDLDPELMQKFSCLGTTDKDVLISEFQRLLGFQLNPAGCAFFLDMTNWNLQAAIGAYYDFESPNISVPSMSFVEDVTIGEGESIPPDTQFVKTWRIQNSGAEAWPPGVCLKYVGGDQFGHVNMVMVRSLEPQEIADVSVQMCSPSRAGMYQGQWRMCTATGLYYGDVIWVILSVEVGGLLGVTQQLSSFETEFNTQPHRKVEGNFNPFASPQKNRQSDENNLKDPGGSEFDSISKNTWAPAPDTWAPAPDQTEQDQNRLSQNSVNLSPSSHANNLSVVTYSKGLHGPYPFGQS
inactive: erlotinib -0.009 | [1] 0.069 | [2] -0.033 | [3] 0.027 | [4] 0.075 | [5] 0.043 | [6] -0.06 | [7] -0.063 | [8] 0.028 | [9] 0.041 | IRAK-1-4 Inhibitor I 0.031 | ibrutinib 0.044 | [10] -0.011 | ralimetinib -0.004 | [11] -0.035 | [12] -0.148 | [13] 0.027 | pinometostat -0.06 | [14] 0.031 | [15] -0.055

MIEF1 (UniProt L0R8F8)
inactive: erlotinib 0.025 | [1] 0.102 | [2] 0.021 | [3] -0.022 | [4] -0.073 | [5] -0.072 | [6] 0.033 | [7] 0.02 | [8] -0.107 | [9] 0.019 | IRAK-1-4 Inhibitor I 0.071 | ibrutinib 0.065 | [10] 0.022 | ralimetinib -0.004 | [11] 0.011 | [12] -0.021 | [13] -0.053 | pinometostat -0.005 | [14] 0.052 | [15] -0.004

MAD2L1 (UniProt Q13257)
Sequence of UniProt Q13257 (Q13257 whole entry, looked up): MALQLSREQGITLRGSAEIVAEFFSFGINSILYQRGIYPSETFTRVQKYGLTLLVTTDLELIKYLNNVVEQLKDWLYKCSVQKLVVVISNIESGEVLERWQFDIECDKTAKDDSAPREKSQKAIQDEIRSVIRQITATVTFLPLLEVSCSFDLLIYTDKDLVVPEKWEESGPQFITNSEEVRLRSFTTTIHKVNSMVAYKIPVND
inactive: erlotinib -0.01 | [1] 0.056 | [2] 0.029 | [3] -0.052 | [4] 0.033 | [5] 0.056 | [6] -0.009 | [7] 0.007 | [8] 0.01 | [9] -0.032 | IRAK-1-4 Inhibitor I 0 | ibrutinib -0.095 | [10] 0.008 | ralimetinib -0.004 | [11] -0.057 | [12] -0.112 | [13] -0.018 | pinometostat 0.031 | [14] -0.004 | [15] -0.033

MCU (UniProt Q8NE86)
inactive: erlotinib 0.007 | [1] 0.042 | [2] 0.083 | [3] 0.008 | [4] 0.027 | [5] 0.013 | [6] 0.001 | [7] 0.014 | [8] 0.004 | [9] 0.013 | IRAK-1-4 Inhibitor I 0.06 | ibrutinib -0.026 | [10] -0.036 | ralimetinib -0.042 | [11] -0.108 | [12] -0.122 | [13] -0.026 | pinometostat 0.03 | [14] 0.025 | [15] 0.017

KIFBP (UniProt Q96EK5)
Sequence of UniProt Q96EK5 (Q96EK5 whole entry, looked up): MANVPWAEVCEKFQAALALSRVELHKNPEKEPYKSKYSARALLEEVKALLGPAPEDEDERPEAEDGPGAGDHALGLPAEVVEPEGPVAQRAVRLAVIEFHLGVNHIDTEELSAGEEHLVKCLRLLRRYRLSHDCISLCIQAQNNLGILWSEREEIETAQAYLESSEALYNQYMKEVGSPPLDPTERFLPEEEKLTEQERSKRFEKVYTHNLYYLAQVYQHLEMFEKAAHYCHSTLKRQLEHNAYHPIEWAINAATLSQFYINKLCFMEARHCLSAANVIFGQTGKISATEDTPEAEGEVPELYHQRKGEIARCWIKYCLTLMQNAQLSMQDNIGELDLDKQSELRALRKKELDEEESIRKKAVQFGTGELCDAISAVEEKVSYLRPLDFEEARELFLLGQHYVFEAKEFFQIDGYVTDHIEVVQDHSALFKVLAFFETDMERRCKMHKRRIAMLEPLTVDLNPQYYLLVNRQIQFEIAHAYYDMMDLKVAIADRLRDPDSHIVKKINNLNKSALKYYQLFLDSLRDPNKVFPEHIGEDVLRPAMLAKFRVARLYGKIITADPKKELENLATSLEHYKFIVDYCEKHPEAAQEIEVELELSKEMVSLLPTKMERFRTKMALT
inactive: erlotinib -0.034 | [1] 0.147 | [2] 0 | [3] 0.017 | [4] 0.074 | [5] -0.015 | [6] -0.008 | [7] 0.03 | [8] 0.014 | [9] -0.058 | IRAK-1-4 Inhibitor I -0.019 | ibrutinib 0.011 | [10] -0.033 | ralimetinib -0.02 | [11] -0.045 | [12] -0.172 | [13] 0.2 | pinometostat 0.019 | [14] -0.034 | [15] 0.054

MAST4 (UniProt O15021)
inactive: erlotinib -0.016 | [1] 0.101 | [2] 0.082 | [3] 0.054 | [4] 0.032 | [5] 0.048 | [6] -0.086 | [7] -0.02 | [8] -0.007 | [9] -0.094 | IRAK-1-4 Inhibitor I -0.025 | ibrutinib -0.138 | [10] -0.089 | [11] -0.091 | [12] -0.085 | [13] 0.002 | pinometostat -0.057 | [14] -0.027 | [15] 0.268
active: ralimetinib -0.479

LRRFIP1 (UniProt Q32MZ4)
Sequence of UniProt Q32MZ4 (Q32MZ4 whole entry, looked up): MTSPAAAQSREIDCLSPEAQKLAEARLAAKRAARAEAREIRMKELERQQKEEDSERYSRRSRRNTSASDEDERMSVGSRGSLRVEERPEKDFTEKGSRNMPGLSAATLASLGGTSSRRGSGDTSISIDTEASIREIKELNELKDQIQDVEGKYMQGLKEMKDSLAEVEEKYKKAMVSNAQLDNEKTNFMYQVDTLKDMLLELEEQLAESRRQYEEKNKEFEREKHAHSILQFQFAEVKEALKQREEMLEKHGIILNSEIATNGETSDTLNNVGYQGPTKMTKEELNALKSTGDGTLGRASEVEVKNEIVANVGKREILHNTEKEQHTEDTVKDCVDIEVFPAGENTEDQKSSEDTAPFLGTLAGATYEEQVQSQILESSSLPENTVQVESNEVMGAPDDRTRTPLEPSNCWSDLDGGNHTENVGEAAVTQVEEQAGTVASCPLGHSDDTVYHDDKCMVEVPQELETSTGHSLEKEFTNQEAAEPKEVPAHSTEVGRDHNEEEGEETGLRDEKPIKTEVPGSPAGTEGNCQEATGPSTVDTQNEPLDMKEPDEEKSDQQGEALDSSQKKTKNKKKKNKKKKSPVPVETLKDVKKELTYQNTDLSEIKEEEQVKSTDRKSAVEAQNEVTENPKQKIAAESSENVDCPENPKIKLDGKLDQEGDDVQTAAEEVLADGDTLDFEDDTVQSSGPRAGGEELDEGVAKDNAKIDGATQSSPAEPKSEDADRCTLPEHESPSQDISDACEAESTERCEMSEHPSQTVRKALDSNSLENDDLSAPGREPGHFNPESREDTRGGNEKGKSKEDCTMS
inactive: erlotinib 0.072 | [1] -0.045 | [2] -0.027 | [3] 0.018 | [4] -0.01 | [5] 0.052 | [6] -0.024 | [7] -0.042 | [8] 0.056 | [9] 0.041 | IRAK-1-4 Inhibitor I 0.014 | ibrutinib 0.019 | [10] 0.027 | ralimetinib -0.003 | [11] 0.063 | [12] 0.084 | [13] 0.011 | pinometostat 0 | [14] 0 | [15] -0.043

LUC7L2 (UniProt Q9Y383)
active: [10] -0.646
inactive: erlotinib -0.001 | [1] 0.122 | [2] 0.013 | [3] 0.098 | [4] -0.218 | [5] -0.031 | [6] 0.008 | [7] -0.143 | [8] -0.03 | [9] -0.072 | IRAK-1-4 Inhibitor I -0.207 | ibrutinib -0.026 | ralimetinib 0.111 | [11] 0.031 | [12] -0.134 | [13] -0.04 | pinometostat -0.048 | [14] 0.009 | [15] -0.037

IL27RA (UniProt Q6UWB1)
Sequence of UniProt Q6UWB1 (Q6UWB1 whole entry, looked up): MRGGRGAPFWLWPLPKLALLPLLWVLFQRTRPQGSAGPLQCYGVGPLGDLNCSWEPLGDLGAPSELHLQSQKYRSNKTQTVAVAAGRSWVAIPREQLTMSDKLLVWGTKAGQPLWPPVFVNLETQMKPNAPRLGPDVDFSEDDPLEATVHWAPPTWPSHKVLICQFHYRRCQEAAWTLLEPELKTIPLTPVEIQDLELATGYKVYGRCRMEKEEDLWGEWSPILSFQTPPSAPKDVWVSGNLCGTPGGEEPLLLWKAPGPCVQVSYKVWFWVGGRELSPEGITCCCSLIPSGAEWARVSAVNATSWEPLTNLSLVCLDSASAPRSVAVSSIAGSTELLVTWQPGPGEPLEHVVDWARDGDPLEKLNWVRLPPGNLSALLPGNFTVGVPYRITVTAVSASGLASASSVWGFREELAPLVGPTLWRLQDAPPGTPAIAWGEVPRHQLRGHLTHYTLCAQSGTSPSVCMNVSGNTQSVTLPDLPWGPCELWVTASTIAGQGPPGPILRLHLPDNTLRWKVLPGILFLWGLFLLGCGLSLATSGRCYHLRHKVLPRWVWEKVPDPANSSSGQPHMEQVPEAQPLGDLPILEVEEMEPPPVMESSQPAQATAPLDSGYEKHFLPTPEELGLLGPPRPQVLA
inactive: erlotinib -0.082 | [1] 0.04 | [2] -0.147 | [3] 0.007 | [4] 0.021 | [5] 0.048 | [6] 0.064 | [7] 0.068 | [8] -0.011 | [9] 0.075 | IRAK-1-4 Inhibitor I -0.189 | ibrutinib 0.077 | [10] 0.011 | ralimetinib 0.058 | [11] 0.005 | [12] 0.139 | [13] -0.167 | pinometostat 0.043 | [14] 0.1 | [15] 0.012

MIEF1 (UniProt Q9NQG6)
inactive: erlotinib 0.009 | [1] 0.03 | [2] 0.104 | [3] 0.021 | [4] 0.072 | [5] 0.001 | [6] 0.025 | [7] -0.027 | [8] -0.028 | [9] -0.021 | IRAK-1-4 Inhibitor I 0.056 | ibrutinib -0.003 | [10] -0.016 | ralimetinib -0.07 | [11] -0.183 | [12] -0.247 | [13] -0.034 | pinometostat -0.038 | [14] -0.085 | [15] 0.112

KPNA1 (UniProt P52294)
Sequence of UniProt P52294 (P52294 whole entry, looked up): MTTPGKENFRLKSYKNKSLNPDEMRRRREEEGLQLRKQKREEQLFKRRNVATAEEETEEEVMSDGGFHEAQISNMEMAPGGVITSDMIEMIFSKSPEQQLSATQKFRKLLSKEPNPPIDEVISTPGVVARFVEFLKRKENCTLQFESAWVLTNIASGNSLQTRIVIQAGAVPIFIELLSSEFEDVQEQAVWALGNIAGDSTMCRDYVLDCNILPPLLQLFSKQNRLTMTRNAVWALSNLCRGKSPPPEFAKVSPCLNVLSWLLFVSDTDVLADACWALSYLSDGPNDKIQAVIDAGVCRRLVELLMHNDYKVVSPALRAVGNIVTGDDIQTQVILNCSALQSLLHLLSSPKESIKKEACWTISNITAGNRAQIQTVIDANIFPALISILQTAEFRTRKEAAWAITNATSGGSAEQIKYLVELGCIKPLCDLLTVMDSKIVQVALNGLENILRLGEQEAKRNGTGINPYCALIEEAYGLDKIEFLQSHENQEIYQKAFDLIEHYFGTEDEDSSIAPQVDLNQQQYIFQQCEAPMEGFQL
inactive: erlotinib -0.042 | [1] 0.09 | [2] -0.053 | [3] -0.037 | [4] -0.011 | [5] 0.009 | [6] 0.035 | [7] -0.061 | [8] -0.032 | [9] -0.07 | IRAK-1-4 Inhibitor I -0.046 | ibrutinib -0.073 | [10] 0.062 | ralimetinib 0.089 | [11] -0.022 | [12] 0.084 | [13] 0.123 | pinometostat 0.071 | [14] -0.05
active: [15] -0.26

MARK3 (UniProt P27448)
Sequence of UniProt P27448 (P27448 whole entry, looked up): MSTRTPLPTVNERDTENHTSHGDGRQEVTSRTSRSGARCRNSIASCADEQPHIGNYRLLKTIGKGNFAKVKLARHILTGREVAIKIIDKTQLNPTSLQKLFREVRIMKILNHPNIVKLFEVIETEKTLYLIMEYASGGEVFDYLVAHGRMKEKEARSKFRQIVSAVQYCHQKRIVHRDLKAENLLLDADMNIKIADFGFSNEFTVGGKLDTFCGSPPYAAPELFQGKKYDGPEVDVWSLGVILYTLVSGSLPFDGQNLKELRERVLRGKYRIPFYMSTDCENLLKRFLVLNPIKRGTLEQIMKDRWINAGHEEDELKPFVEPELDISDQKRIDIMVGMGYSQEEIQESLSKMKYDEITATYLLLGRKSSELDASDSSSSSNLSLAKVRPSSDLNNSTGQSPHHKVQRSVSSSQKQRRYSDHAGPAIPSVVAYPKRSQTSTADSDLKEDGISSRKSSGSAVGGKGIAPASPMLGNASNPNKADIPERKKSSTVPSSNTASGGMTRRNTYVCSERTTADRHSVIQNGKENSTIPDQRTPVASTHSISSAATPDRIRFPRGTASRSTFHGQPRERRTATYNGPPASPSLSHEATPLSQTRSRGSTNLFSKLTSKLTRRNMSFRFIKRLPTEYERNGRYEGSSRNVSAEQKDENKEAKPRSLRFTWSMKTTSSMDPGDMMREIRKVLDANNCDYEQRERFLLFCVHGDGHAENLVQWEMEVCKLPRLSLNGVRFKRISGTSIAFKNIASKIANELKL
inactive: erlotinib 0.009 | [1] 0.116 | [2] -0.031 | [3] 0.014 | [4] 0 | [5] 0.008 | [6] -0.032 | [8] -0.221 | [9] -0.208 | IRAK-1-4 Inhibitor I -0.071 | ibrutinib -0.026 | ralimetinib 0.014 | [11] -0.035 | [12] -0.171 | [13] 0.084 | pinometostat 0.156 | [14] 0.136 | [15] 0.026
active: [7] -0.578 | [10] -2.03

LEMD3 (UniProt Q9Y2U8)
inactive: erlotinib 0.102 | [1] 0.091 | [2] 0.109 | [3] -0.007 | [4] 0.003 | [5] -0.05 | [6] -0.01 | [7] 0.169 | [8] -0.063 | [9] -0.029 | IRAK-1-4 Inhibitor I 0.04 | ibrutinib 0.03 | [10] -0.173 | ralimetinib -0.082 | [11] -0.09 | [12] -0.056 | [13] 0.039 | pinometostat -0.026 | [14] 0.068 | [15] 0.101

LPGAT1 (UniProt Q92604)
inactive: erlotinib -0.005 | [1] 0.022 | [2] 0.201 | [3] -0.274 | [4] 0.183 | [5] 0.098 | [6] -0.043 | [7] -0.025 | [8] 0.017 | [9] 0.115 | IRAK-1-4 Inhibitor I -0.115 | ibrutinib -0.05 | [10] 0.064 | ralimetinib 0.041 | [11] -0.066 | [12] -0.277 | [13] -0.057 | pinometostat 0.013 | [14] 0.037 | [15] 0.069

INTS7 (UniProt Q9NVH2)
Sequence of UniProt Q9NVH2 (Q9NVH2 whole entry, looked up): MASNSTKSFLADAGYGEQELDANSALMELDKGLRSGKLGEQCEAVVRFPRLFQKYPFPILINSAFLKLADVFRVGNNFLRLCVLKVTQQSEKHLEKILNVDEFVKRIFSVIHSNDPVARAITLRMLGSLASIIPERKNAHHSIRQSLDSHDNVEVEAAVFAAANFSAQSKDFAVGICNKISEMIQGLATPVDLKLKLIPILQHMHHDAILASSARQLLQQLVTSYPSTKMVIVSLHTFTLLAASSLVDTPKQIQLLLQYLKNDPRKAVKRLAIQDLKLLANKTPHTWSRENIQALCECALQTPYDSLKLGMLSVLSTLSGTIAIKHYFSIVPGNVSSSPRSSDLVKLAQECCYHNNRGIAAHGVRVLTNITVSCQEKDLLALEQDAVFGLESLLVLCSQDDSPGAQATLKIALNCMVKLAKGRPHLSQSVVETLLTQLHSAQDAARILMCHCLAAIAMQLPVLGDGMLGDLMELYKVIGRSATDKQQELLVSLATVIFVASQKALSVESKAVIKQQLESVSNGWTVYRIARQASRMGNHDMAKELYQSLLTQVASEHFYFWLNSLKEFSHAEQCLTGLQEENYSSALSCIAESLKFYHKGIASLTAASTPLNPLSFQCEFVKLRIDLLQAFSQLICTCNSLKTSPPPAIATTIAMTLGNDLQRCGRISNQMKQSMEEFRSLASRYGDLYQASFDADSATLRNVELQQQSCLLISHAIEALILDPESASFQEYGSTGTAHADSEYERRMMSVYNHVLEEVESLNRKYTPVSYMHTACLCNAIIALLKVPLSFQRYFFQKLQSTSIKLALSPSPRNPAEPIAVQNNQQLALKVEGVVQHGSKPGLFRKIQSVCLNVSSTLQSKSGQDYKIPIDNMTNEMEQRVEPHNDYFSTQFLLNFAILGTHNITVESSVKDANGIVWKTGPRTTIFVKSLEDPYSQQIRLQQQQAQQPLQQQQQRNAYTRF
inactive: erlotinib 0.39 | [1] 0.067 | [2] -0.016 | [3] 0.046 | [4] -0.175 | [5] 0.036 | [6] -0.081 | [7] 0.022 | [8] -0.091 | [9] -0.009 | IRAK-1-4 Inhibitor I 0.021 | ibrutinib -0.104 | [10] 0.029 | ralimetinib 0.028 | [11] -0.085 | [12] -0.146 | [13] 0.077 | pinometostat -0.136 | [14] -0.07 | [15] 0.048
